KB-V1 MDR tox – qHTS assay for MDR1-selective chemotherapeutics: Primary screen using the drug-selected MDR subline cells KB-V1 | KB-V1 MDR cells viability, CellTiter-Glo, 72 h | Potency, µM (top dose mostly 46.1 µM), usual class: cytotoxic | hit rate 3.4% among 400,000; also: nearly all actives have a fitted effect of over 60% in size
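qHTS viability screen in drug-selected KB-V1 MDR cells: 72 h compound treatment at 37 degrees C, ATP luminescence end point.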
HepG2 viability – qHTS for Inhibitors of TGF-b: Cytotox Counterscreen. hit rate 0.76% among 410,000. AID 588856, 2011. Potency, µM (doses to about 46.1 µM), actives largely listed as cytotoxic. HepG2 CAGA-GFP viability, ATP luminescence, 18 h
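CellTiter-Glo luminescence gave cytotoxicity after 18 hours at 37 degrees C. The cells were HepG2 CAGA-GFP in 1% FBS DMEM, stimulated with 500 pg/mL TGF-beta after compound addition. %Activity was normalised to no-cell wells (complete cell-killing) and DMSO (no toxicity), and curves were fitted and classified.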
KB-3-1 cytotox – qHTS assay for MDR1-selective chemotherapeutics: Primary screen using the parental adenocarcinoma cell KB-3-1; Potency, µM (doses to about 46.1 µM), usual class: cytotoxic; hit rate 1.4% among 400,000; AID 1347075, 2019; KB-3-1 viability, CellTiter-Glo ATP luminescence, 72 h; also: nearly all actives have a fitted effect of over 60% in size
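Cytotoxicity measured as CellTiter-Glo luminescence after 72 h at 37 C. Compound titrations were pinned onto drug-naive KB-3-1 parental adenocarcinoma cells grown in DMEM with 10% FBS, and normalized data fitted to concentration-response curves.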
TGFb SMAD3 inh – qHTS for Inhibitors of TGF-b; AID 588855, 2011; HepG2 CAGA-GFP TGF-b/SMAD3 reporter, GFP fluorescence, 18 h; TGF-beta stimulated, 500 pg/mL final; hit rate 1.2% among 410,000; Potency, µM (doses to about 46.1 µM), most hits filed as inhibitors; also: nearly all actives have a fitted effect of over 65% in size
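Using HEPG2 CAGA-GFP reporter cells at 1000 cells/well, we pinned test compounds, stimulated with recombinant TGF-beta (500 pg/mL final) and measured total well GFP after 18 h.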
HT1080 IDH1KD tx – qHTS for induction of synthetic lethality in tumor cells producing 2HG: qHTS for the HT-1080-IDH1KD cell line; HT-1080 IDH1 knockdown viability, ATP luminescence, 48 h; Potency, µM (series often up to 46.1 µM), hits mostly cytotoxic; hit rate 2% among 360,000; AID 686971, 2013
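After a 2 h attachment period, IDH1KD HT-1080 cells took pin-transferred compound for 48 h at 37 °C; ATP-based luminescence after 10 min room-temperature reagent incubation reported viability.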
HT1080-NT tox – qHTS for induction of synthetic lethality in tumor cells producing 2HG: qHTS for the HT-1080-NT fibrosarcoma cell line | HT-1080-NT fibrosarcoma viability, CellTiter-Glo ATP luminescence, 48 h | hit rate 1.6% among 360,000 | Potency, µM (titrated, usually from 46.1 µM), usual class: cytotoxic | AID 686970, 2013;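 also: NT is the 2HG producing partner of a matched IDH1 knockdown line; nearly all actives have a fitted effect of over 55% in size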
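HT-1080-NT fibrosarcoma cells (2HG-overproducing), 750 cells/well in RPMI with 5% FBS, dosed after 2 h and incubated 48 h at 37C. CellTiter-Glo luminescence normalized to DMSO and no-cell wells; concentration-response curves fitted and classed.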
Numbers stand for hits; 0 = inactive; ? = inconclusive; - = not tested or not shown; ! = not confirmed by another sample. Compounds with a hit are over-represented: about 6.6% of the library has one in this group of screens. Calls follow the shape of the dose curve; as a rule, active = well fitted curve in the direction sought with a large enough effect; inconclusive = small, poorly fitted or top-dose-only effect, or another doubt; inactive = no such curve, though single readings can be large; an effect the other way counts as inactive or inconclusive.

SMILES	KB-V1 MDR tox	HepG2 viability	KB-3-1 cytotox	TGFb SMAD3 inh	HT1080 IDH1KD tx	HT1080-NT tox
COc1ccc(C2CC(=O)c3cc(-c4nc(-c5cccc([N+](=O)[O-])c5)cs4)c(=O)n(-c4cccc(C)c4)c3C2)cc1 (centres undefined)	0	0	0	0	-	-
COc1ccccc1N1CCN(C(=O)C2CCCN(S(=O)(=O)c3ccc4c(c3)oc(=O)n4C)C2)CC1 (centres undefined)	?	0	10.3µM!	0	0	0
CCOc1ccc(CNC(=O)c2cnc3sc(N(CC)CC)nn3c2=O)cc1	-	0	-	0	-	-
COc1ccc(N2C3=C(CC4=C2CC(C)(C)CC4=O)C(=O)CC(C)(C)C3)cc1	0	16µM	?	?	?	7.1µM
CCCCOC(=O)c1ccc(NC(=O)c2cc3c(=O)n4cccc(C)c4nc3n2C)cc1	-	0	-	0	-	-
CCOc1ccc(CNC(=O)c2cc3cc(S(=O)(=O)N4CCCCC4)ccc3n2C)cc1	-	0	-	0	-	-
Cc1cc(C)c(C)c(S(=O)(=O)NC2CCN(Cc3ccccc3)CC2)c1C	0	0	0	?	16µM	?
COc1cc(OC)c(/C=C/c2ccc3ccccc3[n+]2C)c(OC)c1	0	0	0.73µM	0	-	-
COc1ccc(-c2cc(C(=O)NCC(c3ccccc3)N(C)C)c3ccccc3n2)cc1OC (centres undefined)	0	0	0	0	?	?
O=C(Nc1ccc(-c2nc3ccccc3[nH]2)cc1)c1ccc2c(c1)OCCO2	0	-	?	-	-	-
CN1C(=O)c2ccccc2Sc2ccc(NC(=O)c3ccc(C(F)(F)F)cc3)cc21	0	0	0	0	-	-
CCCN1C(=O)C(Cc2nc3ccccc3c(=O)n2CC)c2cc(Br)ccc21 (centres undefined)	-	0	-	7.9µM	-	-
COc1cc(N=C2C(=O)N3c4c(cccc42)C(C)=CC3(C)C)cc(OC)c1	?	0	0	?	0	0
c1csc(-c2nn3c(Cn4nnc5ccccc54)nnc3s2)c1	14.6µM	0	?	0	0	0
Cn1cc(-c2ccc(Cl)cc2)cc(C#N)c1=O	0	0	0	0	0	0
COCCN1C(=O)c2[nH]nc(-c3ccccc3O)c2C1c1ccc(Cl)c(Cl)c1 (centres undefined)	0	0	0	?	-	-
CCOC(=O)Cc1csc(NC(=O)CS(=O)(=O)Cc2ccccc2)n1	0	0	0	?	0	0
CCCCN(C)CCNC(=O)c1ccc(Cn2c(=O)[nH]c3cc(OC)c(OC)cc3c2=O)cc1	?	0	?	0	-	-
Cc1ccc(C(=O)O/N=C(\N)c2ccccn2)cc1	0	0	0	0	?	15µM
COc1ccccc1Cc1c(-c2ccc(Cl)cc2)nc2c(Cl)cc(C(F)(F)F)cn12	0	-	?	-	0	0
COC(=O)Cn1ncc2c3ccccc3n(Cc3ccccc3)c2c1=O	23µM	0	0	0	0	0
CCOc1ccc(NC(=O)c2c(NC(=O)Cc3ccccc3)sc3c2CCCC3)cc1	0	0	0	0	-	-
CCOc1ccc(CC(=O)NCCc2sc3nc(-c4ccc(F)cc4)nn3c2C)cc1	-	0	-	?	-	-
COc1cc(-c2coc3c(C(=O)NCc4ccc(OC)c(OC)c4)cccc23)ccc1O	?	0	?	?	3.26µM	?
COC(=O)[C@@]12C[C@@H](CC(=O)NCc3cccc4ccccc34)C(=O)N(Cc3cccc4ccccc34)C1=CCC(C)(C)C2	?	-	0	-	0	0
O=C(CCC(=O)N1CC2CCCN2c2ccccc21)NCc1ccccc1F (centres undefined)	0	0	0	0	-	-
Cc1nn(-c2ccccc2)c2c1C(=O)N(Cc1ccccc1)C(=O)C(C)(C)C2	0	0	0	0	0	0
CN(C)S(=O)(=O)c1cccc(C(=O)Nc2ccc(Cl)cn2)c1	23.1µM	0	0	0	0	0
Cc1ccc(CSc2nc3cccnc3n2Cc2ccc(C(=O)NCCc3cccs3)cc2)cc1	-	0	-	?	-	-
